The full data set covers some 7,900 targets. This sample favours those with a hit. About 0.6% of all pairs of compound and target were hits.
Compound: c1cn2cc(-c3ccc4cn[nH]c4c3)nc(Nc3ccc(N4CCOCC4)cc3)c2n1 [entospletinib]
Test: log2 fold change, soluble protein after heating vs DMSO (PISA); higher = thermal stabilisation; K562 cells, 10 uM, 30 min; active = over 0.2 and 3.5 SD of the protein, either way, in both replicates (recomputed)
Method in brief: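 Thermal stability values are relative to control samples and come from duplicates. They are expressed as log2 fold changes. For measurement, K562 cells (2×10^6 cells/mL) received 10 μM compound for 30 min, and aliquots were heated for 3 min over 48°C-58°C, pooled, and extracted at 4°C in PBS with 0.5% NP-40. Soluble protein, the supernatant after 21,000xg for 90 min, was quantified by TMTpro 16plex LC-MS/MS with equalised channel sums.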

UniProt Q5VZM2, sequence (Q5VZM2 whole entry, looked up): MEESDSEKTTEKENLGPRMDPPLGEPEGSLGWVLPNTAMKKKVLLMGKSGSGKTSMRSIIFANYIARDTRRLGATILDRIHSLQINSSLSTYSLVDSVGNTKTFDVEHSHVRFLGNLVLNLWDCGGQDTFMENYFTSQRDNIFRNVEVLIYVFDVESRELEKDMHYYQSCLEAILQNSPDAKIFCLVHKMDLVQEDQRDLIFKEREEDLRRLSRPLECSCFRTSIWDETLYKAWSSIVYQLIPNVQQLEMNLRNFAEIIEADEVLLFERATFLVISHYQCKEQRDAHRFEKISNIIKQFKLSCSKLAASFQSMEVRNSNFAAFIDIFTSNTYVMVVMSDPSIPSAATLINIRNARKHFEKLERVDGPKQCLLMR
UniProt Q01974, sequence (Q01974 whole entry, looked up): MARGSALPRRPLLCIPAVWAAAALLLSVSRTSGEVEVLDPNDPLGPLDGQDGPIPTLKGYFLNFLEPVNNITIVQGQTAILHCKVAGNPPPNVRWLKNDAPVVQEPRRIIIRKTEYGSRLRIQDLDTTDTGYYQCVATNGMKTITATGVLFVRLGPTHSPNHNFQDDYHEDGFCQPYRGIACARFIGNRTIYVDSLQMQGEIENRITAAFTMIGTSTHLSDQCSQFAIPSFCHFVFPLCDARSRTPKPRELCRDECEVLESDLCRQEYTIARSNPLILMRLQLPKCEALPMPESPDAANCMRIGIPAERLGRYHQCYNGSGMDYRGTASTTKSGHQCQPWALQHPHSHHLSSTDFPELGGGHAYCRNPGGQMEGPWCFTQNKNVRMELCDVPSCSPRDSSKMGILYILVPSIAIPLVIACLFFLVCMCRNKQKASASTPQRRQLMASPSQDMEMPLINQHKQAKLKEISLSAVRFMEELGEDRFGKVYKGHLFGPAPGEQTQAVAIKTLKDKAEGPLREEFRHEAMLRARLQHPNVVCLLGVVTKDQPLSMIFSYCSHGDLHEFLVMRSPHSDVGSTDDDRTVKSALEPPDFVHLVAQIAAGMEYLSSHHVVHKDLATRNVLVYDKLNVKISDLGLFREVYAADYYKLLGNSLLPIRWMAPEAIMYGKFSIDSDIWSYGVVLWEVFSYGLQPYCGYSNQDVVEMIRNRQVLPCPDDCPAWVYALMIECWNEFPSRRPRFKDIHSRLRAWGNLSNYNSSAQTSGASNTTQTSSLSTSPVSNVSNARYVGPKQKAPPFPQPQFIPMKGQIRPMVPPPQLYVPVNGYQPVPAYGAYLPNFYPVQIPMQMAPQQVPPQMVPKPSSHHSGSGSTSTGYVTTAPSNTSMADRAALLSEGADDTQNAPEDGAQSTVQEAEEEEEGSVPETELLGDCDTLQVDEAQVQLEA
UniProt Q9UPN6, sequence (Q9UPN6 whole entry, looked up): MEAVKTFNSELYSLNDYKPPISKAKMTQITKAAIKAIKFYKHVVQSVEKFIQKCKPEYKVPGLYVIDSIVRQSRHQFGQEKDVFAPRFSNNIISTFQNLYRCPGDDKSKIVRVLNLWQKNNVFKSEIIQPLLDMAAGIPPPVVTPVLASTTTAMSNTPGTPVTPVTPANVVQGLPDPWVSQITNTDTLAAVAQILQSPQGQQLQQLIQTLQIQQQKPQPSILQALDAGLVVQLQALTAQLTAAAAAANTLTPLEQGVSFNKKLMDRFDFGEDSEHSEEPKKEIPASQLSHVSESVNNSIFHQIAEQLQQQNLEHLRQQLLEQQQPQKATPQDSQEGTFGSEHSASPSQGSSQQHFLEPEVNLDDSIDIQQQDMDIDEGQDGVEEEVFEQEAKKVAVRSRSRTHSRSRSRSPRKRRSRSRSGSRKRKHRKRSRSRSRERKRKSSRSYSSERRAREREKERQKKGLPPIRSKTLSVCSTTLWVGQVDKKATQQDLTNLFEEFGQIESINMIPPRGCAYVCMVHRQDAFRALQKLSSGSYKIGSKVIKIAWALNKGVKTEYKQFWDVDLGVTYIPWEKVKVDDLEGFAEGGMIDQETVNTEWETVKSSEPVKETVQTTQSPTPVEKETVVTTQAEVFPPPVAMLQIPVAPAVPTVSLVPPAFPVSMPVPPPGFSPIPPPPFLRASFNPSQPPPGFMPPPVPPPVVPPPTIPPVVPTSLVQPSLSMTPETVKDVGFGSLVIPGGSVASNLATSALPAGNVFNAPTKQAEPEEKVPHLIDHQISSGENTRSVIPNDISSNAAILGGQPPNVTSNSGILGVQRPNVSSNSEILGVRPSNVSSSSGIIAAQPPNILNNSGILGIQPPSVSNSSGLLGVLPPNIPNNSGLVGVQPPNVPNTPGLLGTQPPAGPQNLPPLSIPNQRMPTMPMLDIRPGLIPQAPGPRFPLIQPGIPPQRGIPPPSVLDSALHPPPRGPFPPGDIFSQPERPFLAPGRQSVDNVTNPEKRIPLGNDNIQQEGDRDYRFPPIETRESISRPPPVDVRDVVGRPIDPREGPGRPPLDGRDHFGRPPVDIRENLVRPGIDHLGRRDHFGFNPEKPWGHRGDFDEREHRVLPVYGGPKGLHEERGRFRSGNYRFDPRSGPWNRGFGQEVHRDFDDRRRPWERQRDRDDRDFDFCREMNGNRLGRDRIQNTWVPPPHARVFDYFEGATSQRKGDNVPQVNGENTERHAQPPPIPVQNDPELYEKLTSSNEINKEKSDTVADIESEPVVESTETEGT
UniProt Q8NBX0, sequence (Q8NBX0 whole entry, looked up): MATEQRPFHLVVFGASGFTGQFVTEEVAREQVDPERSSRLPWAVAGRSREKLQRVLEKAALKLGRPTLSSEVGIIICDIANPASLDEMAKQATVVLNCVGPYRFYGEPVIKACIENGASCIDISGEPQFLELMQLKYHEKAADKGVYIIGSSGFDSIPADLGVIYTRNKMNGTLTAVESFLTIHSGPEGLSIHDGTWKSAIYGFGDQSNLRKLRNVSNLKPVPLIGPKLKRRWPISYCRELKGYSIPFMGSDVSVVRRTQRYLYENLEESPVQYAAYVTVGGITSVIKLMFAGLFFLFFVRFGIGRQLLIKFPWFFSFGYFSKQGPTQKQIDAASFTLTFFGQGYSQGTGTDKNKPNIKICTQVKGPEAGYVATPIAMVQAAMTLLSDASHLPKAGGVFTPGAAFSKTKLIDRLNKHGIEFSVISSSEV
UniProt Q96DM3, sequence (Q96DM3 whole entry, looked up): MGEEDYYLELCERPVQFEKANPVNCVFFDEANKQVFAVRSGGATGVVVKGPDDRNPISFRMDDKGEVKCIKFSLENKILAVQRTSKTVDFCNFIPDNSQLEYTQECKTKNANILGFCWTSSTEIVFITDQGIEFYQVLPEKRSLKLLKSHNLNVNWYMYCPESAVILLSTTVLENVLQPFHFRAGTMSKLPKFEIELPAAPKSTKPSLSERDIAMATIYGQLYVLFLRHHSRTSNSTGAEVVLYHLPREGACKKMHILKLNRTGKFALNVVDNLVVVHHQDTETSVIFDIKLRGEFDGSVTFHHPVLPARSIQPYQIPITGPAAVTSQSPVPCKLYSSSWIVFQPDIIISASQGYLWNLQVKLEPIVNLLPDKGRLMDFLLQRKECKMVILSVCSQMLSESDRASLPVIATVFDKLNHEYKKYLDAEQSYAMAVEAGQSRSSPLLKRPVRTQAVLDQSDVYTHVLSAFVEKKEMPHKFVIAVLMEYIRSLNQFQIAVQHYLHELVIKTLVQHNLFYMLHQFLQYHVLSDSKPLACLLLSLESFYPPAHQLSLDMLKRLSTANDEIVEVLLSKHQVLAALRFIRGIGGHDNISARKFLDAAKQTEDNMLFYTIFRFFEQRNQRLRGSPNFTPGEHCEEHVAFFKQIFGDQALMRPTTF
UniProt Q8IXJ6, sequence (Q8IXJ6 whole entry, looked up): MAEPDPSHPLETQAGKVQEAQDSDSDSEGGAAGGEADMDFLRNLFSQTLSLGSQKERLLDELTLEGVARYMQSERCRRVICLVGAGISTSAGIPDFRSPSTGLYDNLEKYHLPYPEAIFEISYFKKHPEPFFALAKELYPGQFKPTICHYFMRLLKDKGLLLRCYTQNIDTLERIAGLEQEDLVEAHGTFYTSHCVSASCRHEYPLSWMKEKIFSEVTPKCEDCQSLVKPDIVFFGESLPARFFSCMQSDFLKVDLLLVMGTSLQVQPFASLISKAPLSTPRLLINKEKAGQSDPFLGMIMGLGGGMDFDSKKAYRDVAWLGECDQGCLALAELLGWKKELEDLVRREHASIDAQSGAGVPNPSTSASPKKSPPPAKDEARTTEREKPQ
UniProt P60903, sequence (P60903 whole entry, looked up): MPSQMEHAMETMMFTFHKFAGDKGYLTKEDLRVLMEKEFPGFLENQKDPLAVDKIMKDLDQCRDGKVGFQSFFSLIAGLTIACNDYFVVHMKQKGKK
UniProt P05543, sequence (P05543 whole entry, looked up): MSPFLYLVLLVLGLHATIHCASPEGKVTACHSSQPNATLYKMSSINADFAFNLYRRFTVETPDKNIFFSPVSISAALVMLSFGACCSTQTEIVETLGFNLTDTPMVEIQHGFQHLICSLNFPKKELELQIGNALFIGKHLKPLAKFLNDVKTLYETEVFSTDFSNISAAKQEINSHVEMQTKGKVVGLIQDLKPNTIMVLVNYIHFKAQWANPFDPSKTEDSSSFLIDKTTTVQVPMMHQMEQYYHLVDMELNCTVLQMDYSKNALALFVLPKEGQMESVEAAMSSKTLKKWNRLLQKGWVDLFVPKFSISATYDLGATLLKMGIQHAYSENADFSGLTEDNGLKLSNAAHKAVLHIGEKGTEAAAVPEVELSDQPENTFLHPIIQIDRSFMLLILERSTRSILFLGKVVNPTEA
UniProt Q9H082, sequence (Q9H082 whole entry, looked up): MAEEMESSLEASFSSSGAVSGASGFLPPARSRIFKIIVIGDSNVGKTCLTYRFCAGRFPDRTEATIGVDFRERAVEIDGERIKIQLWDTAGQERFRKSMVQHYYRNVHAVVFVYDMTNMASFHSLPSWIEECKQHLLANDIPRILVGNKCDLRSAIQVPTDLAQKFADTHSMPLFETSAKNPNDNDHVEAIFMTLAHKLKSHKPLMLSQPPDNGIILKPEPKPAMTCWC
UniProt Q96GF1, sequence (Q96GF1 whole entry, looked up): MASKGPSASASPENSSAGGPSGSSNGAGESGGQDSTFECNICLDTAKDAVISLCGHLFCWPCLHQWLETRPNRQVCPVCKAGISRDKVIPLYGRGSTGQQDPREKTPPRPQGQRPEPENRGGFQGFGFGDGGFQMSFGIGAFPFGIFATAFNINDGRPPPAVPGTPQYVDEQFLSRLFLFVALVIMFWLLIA

log2 fold change, inactive:
RAB33B (UniProt Q9H082) -0.018
RBM22 (UniProt Q9NW64) -0.015
RPS14 (UniProt P62263) 0.025
RIPK1 (UniProt Q13546) 0.135
SLC12A5 (UniProt Q9H2X9) -0.081
RPS5 (UniProt P46782) 0.037
RBM39 (UniProt Q14498) -0.125
RAB9A (UniProt P51151) -0.015
RIC8A isoform 3 (UniProt Q9NPQ8) 0.095
SLC1A3 (UniProt P43003) 0.028
ROCK2 (UniProt O75116) -0.049
SCAF8 isoform 2 (UniProt Q9UPN6) -0.042
SCAF11 (UniProt Q99590) 0.185
RPS16 (UniProt P62249) 0.074
RDH10 (UniProt Q8IZV5) 0.03
ROR2 (UniProt Q01974) -0.025
RPS15 (UniProt P62841) 0.186
RPP25L (UniProt Q8N5L8) 0.066
RPS25 (UniProt P62851) 0.075
SERPINA7 (UniProt P05543) 0.273
SEC24A (UniProt O95486) 0.024
SETMAR (UniProt Q53H47) 0.075
RMC1 (UniProt Q96DM3) -0.03
RRP12 (UniProt Q5JTH9) -0.132
SEC23IP (UniProt Q9Y6Y8) -0.06
RAB5IF isoform 5 (UniProt Q9BUV8) -0.086
RPS6KA5 (UniProt O75582) -0.094
SIRT2 (UniProt Q8IXJ6) -0.047
RNF185 (UniProt Q96GF1) 0.128
SCCPDH (UniProt Q8NBX0) 0.076
RALA (UniProt P11233) -0.026
RETSAT (UniProt Q6NUM9) -0.006
RPS19 (UniProt P39019) 0.057
RABGAP1L isoform 3 (UniProt Q5R372) -0.021
RGS10 (UniProt O43665) -0.006
RRAGB (UniProt Q5VZM2) -0.04
S100A10 (UniProt P60903) -0.102

From the supplement of paper PMC10849652
